Screening data from PubChem BioAssay.
PKA inh: PKA (human) kinase inhibition; actives 0.1% (n = 65,000); PKA Kemptide phosphorylation, Kinase-Glo ATP luminescence; inhibition, % at 6 µM; P17612;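 active = inhibition above the screen-wide mean inhibition plus 3 SD, cut at about 21% in these data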
ROCK2 blocker: ROCK2 (human) kinase inhibition. AID 604. O75116. actives 0.35% (n = 60,000). inhibition, % at 6 µM. purified ROCK2, Kinase-Glo ATP depletion luminescence;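 active = inhibition above the screen-wide mean inhibition plus 3 SD, cut at about 18% in these data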
mHtt clearance: mutant huntingtin protein clearance | HeLa Exon1htt(103Q)mCFP, aggregate imaging; zero = plate's median compound well | actives 0.42% (n = 47,000) | inhibition, % at 1.5 µM | AID 853;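 active = inhibition of aggregate fluorescence above about 70%, also judged a hit by eye on the cell image, limit read from the data, passing the limit was not always enough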;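 also: cells exposed to compound for three days before fixation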
JNK3 inh: JNK3 (human) kinase inhibition; P53779; purified JNK3 kinase activity, HTS; inhibition, % at 8 µM; actives 0.61% (n = 60,000); AID 746; in the data active = inhibition above about 17%
SKBR3 24h inh: SK-BR-3 proliferation inhibitors | SK-BR-3 viability, CellTiter-Glo ATP luminescence, 24 h; active compounds read low | viability, % at 10 µM | actives 0.47% (n = 41,000) | AID 847;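 active = viability at or below the median of all test compounds minus 3 SD, in both replicates if run twice, cut at about 45% in these data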
HER2 expr 66K: inhibitors of human Her2 kinase expression; P04626; SKBR-3 HER2 protein level, AlphaScreen, 18-24 h; active compounds read low; HER2 level % of control, % at 10 µM; AID 645; actives 0.69% (n = 65,000);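 active = HER2 level under 5% of the carrier-only control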;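 also: lower value means stronger loss of Her2 protein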
Target sequence (P04626 whole entry, looked up): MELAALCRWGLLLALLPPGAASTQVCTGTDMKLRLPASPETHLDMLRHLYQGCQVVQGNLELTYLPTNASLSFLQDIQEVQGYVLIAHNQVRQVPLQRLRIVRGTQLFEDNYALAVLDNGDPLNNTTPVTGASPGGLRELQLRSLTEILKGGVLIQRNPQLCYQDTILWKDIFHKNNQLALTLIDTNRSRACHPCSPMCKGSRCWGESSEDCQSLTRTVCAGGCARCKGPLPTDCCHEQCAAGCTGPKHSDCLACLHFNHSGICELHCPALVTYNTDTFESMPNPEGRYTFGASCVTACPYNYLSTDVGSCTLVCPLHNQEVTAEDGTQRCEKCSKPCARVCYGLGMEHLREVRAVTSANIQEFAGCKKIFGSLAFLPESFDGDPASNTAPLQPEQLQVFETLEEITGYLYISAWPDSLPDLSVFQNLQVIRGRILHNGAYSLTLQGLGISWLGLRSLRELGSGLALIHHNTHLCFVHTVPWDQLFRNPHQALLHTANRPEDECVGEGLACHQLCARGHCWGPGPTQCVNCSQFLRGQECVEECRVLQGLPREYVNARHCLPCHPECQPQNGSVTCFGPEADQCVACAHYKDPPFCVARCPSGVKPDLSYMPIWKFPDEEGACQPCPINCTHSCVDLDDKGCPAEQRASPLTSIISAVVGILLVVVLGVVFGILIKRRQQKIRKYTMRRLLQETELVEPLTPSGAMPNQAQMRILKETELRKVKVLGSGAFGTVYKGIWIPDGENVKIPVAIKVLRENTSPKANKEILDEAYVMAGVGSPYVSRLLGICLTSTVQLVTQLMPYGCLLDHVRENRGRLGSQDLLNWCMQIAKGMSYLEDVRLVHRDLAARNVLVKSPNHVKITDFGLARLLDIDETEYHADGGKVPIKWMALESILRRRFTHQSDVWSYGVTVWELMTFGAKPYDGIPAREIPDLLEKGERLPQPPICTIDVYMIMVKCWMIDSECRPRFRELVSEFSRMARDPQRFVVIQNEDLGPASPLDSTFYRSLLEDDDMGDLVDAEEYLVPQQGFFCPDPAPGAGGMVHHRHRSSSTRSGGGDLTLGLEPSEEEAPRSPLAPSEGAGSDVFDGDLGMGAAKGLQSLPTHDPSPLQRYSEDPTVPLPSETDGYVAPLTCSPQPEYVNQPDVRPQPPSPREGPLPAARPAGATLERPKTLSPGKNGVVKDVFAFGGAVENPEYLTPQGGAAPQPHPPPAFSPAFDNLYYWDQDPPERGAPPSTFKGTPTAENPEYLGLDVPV
Large screens that a line does not name were inactive. Compounds with a hit are over-represented: about 1.4% of the library has one in this group of screens.

O=C(Nc1cccc(Br)c1)c1ccn[nH]1	none
CC1CCCN(C(=O)Cn2c(-c3nonc3N)nc3ccccc32)C1 (configuration not stated)	HER2 expr 66K -24
COC(=O)c1[nH]c2ccc(Br)cc2c1NC(=O)CN1CCN(C2CCCCC2)CC1	HER2 expr 66K -21.2
CCOC(=O)CSc1nc2ccccc2c(=O)n1CCCCCC(=O)NCc1ccco1	JNK3 inh 23 (no result: mHtt clearance, SKBR3 24h inh)
Cc1[nH]c(=O)[nH]c1C(=O)CCCCC(=O)OCC(=O)Nc1ccccn1	JNK3 inh 43.1 (no result: mHtt clearance)
O=S(=O)(CCN1CCN(C(c2ccccc2)c2ccccc2)CC1)C(F)(F)F	HER2 expr 66K -2.0
O=C(Nc1cccc2nsnc12)C1CC(=O)N(c2ccccc2)C1 (configuration not stated)	SKBR3 24h inh 42.4
Cc1nc2ccccn2c1/C(O)=C1\C(=O)C(=O)N(CCCn2ccnc2)C1c1ccncc1 (configuration not stated)	none
O=C(CSc1nc2ccsc2c(=O)n1NC(=O)c1ccccc1)NCc1ccco1	mHtt clearance 70 (no result: ROCK2 blocker, JNK3 inh, SKBR3 24h inh)
Cc1cn(S(=O)(=O)c2ccc(Br)c3ccccc23)cn1	JNK3 inh 39.9 (no result: SKBR3 24h inh)
CCOc1ccc2nc(N3CCOCC3)nc(C)c2c1	none
CCC(=O)NC(=S)N1CCN(c2ccc([N+](=O)[O-])cc2Cl)CC1	none (no result: PKA inh, ROCK2 blocker, JNK3 inh, SKBR3 24h inh, HER2 expr 66K)
COc1ccc(-n2nnc3c(SCC(=O)c4ccccc4)ncnc32)cc1	none (no result: SKBR3 24h inh)
COC(=O)c1ccccc1NC(=O)NCc1cccnc1	JNK3 inh 24 (no result: mHtt clearance)
O=C(Nc1cccc(-c2cnc3ccccc3n2)c1)c1ccco1	none
Nc1nc2ccccc2n1C(=O)CCc1ccccc1	ROCK2 blocker 146
CCCCCNC(=O)c1c(N)n(/N=C/c2ccco2)c2nc3ccccc3nc12	none (no result: mHtt clearance)
Cc1onc(-c2ccccc2)c1C(=O)n1nnc2ccccc21	HER2 expr 66K 2.2 (no result: SKBR3 24h inh)
C/C(=N\O)C(=O)C(CN1CCCCC1)CN1CCCCC1	HER2 expr 66K -12.3 (no result: SKBR3 24h inh)
COc1cc2c(C#N)c(N3CCN(c4ccccc4OC)CC3)nc(N)c2c(N)n1	HER2 expr 66K -4.0 (no result: ROCK2 blocker, mHtt clearance, JNK3 inh)
Cc1nn(CC(=O)NCc2cccnc2)c(=O)c2ccccc12	none (no result: mHtt clearance)
CSCCC(Nc1ncnc2ccc(Br)cc12)C(=O)O (configuration not stated)	JNK3 inh 19.5 (no result: mHtt clearance)
Cc1nnc2ccc(N3CCC(C(N)=O)(N4CCCCC4)CC3)nn12	none (no result: mHtt clearance, SKBR3 24h inh)
CC(C)OC(=O)N(C)c1ccc(C(O)(C(F)(F)F)C(F)(F)F)cc1	mHtt clearance 76 (no result: PKA inh, ROCK2 blocker, JNK3 inh, SKBR3 24h inh, HER2 expr 66K)
O=C(CCCn1c(SCC(=O)c2ccc(Cl)cc2)nc2ccccc2c1=O)NCc1ccco1	none (no result: ROCK2 blocker, JNK3 inh, SKBR3 24h inh)
Nc1nc(-c2ccco2)nn1C(=O)CCc1ccccc1	none (no result: mHtt clearance)
C=CCn1c(=O)/c(=C/c2ccc(O)cc2)s/c1=C(/C#N)c1nnc2n1CCCCC2	none (no result: mHtt clearance, SKBR3 24h inh)
O=C(NCc1ccc2c(c1)OCO2)C1CCCN1C(=O)Nc1cccc(Cl)c1 (configuration not stated)	SKBR3 24h inh 34
COc1ccccc1NC(=O)CN1CCN(CC(=O)Nc2ccc3c(c2)OCCO3)CC1	mHtt clearance inconclusive (no result: SKBR3 24h inh)
Cc1cc(NC(=O)CSc2nc3c(c(=O)n2-c2ccc(Br)cc2)SCC3)no1	SKBR3 24h inh 40 (no result: mHtt clearance)
Cc1cc(C)c2nc(SCCc3ccccc3)nc(C)c2c1	none (no result: PKA inh, ROCK2 blocker, JNK3 inh, SKBR3 24h inh, HER2 expr 66K)
Cc1ccccc1Nc1nn2c(=O)c3ccccc3nc2s1	JNK3 inh 25.7 (no result: SKBR3 24h inh)
O=C(CNC(=O)c1ccc(Br)o1)Nc1cccc(-c2cnc3ccccc3n2)c1	JNK3 inh 19.7
COc1ccccc1N1CCN(c2nc(N)c(C#N)c(CC#N)c2C#N)CC1	none (no result: ROCK2 blocker, JNK3 inh)
COc1ccc(-n2c(SCC(=O)Nc3cc(C)on3)nc3c(c2=O)SCC3)cc1	none (no result: mHtt clearance, SKBR3 24h inh)
O=C(Nc1nccs1)C1C2/C=C\CCCCC21 (configuration not stated)	HER2 expr 66K -28
CC(NC(=O)c1nn(C)c(=O)c2ccccc12)c1ccc(F)cc1 (configuration not stated)	none (no result: SKBR3 24h inh)
Cc1ccc(-c2nn(CC(N)=O)c(=O)c3ccccc23)cc1S(=O)(=O)N(C)C	none (no result: PKA inh, ROCK2 blocker, JNK3 inh, SKBR3 24h inh, HER2 expr 66K)
Cc1ccc2nc(NC3=NCN(Cc4ccc5c(c4)OCO5)CN3)nc(C)c2c1	none
N#Cc1nc(COc2ccccc2Cl)oc1N1CCCCCC1	none (no result: mHtt clearance, SKBR3 24h inh)
Cc1nnc(NC(=O)c2ccc(S(=O)(=O)N(C)Cc3ccccc3)cc2)o1	SKBR3 24h inh 30.9
CCCn1c2c(c(O)c(C(=O)Nc3ccccc3)c1=O)CCCC2	none (no result: mHtt clearance)
CCCS(=O)(=O)c1nnnn1-c1cccc(OC)c1	SKBR3 24h inh inconclusive, HER2 expr 66K -21.7 (no result: mHtt clearance)
COCCN(CCOC)S(=O)(=O)c1ccc(C(=O)Nc2nc(C)c(C(C)=O)s2)cc1	none (no result: mHtt clearance)
N#C/C(=C(\O)c1ccco1)c1ccccn1	JNK3 inh 18.5 (no result: SKBR3 24h inh)
COC(=O)c1ccccc1NC(=O)C1CC(=O)N(c2ccccc2)C1 (configuration not stated)	none (no result: SKBR3 24h inh)
Nc1ccc(C(O)(C(F)(F)F)C(F)(F)F)cc1	none (no result: PKA inh, ROCK2 blocker, JNK3 inh, SKBR3 24h inh, HER2 expr 66K)
CCOC(=O)/C=C/S(=O)(=O)c1ccc(NC(C)=O)cc1	SKBR3 24h inh 3.0, HER2 expr 66K -22
